Activity calls are given as the source filed them. Unless noted, the rule behind the calls is not given here.
Experiments:
[1] = anti-His antibody binders, primary screen, artefact control for SMM control protein annotation, biochemical, small-molecule microarray, 635 nm fluorescence (AID 1128); conditions: anti-His Alexa647 antibody binding, higher = more signal;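 note: score merges feature fluorescence with signal-to-noise for each printed compound spot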
[2] = test system: Human papillomavirus type 1a E7 protein (residues 1-88); test: HPV1a E7 small-molecule binders, primary screen, biochemical, small-molecule microarray, residues 1-88, 635 nm (AID 1129); conditions: small-molecule microarray binding, fluorescence 635 nm; higher = more signal
[3] = target: Focal adhesion kinase 1 (Homo sapiens) (UniProt Q05397); test: small-molecule microarray binders of FAK, primary screen, biochemical, 635/667 nm fluorescence, BSA, DTT (AID 1130); conditions: PTK2 binding, 635 nm fluorescence, higher = more signal;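 note: composite of spot emission at 667 nm and signal to noise over triplicate slides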
[4] = test system: Fibrinogen (Alexa647-labelled); test: fibrinogen binders on compound microarrays, profiling panel, artefact control for SMM control-protein annotation, biochemical, small-molecule microarray, 635/667 nm fluorescence (AID 1131); conditions: fibrinogen-A647 binding fluorescence, higher = more signal;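 note: z-score merges 667 nm fluorescence with per-spot signal-to-noise over triplicate slides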
[5] = target: Follistatin (Homo sapiens) (UniProt P19883); test: follistatin binders on small-molecule microarrays, primary screen, biochemical, small-molecule microarray, 635/667 nm fluorescence (AID 1132); conditions: FST binding, 635 nm fluorescence, higher = more signal
[6] = target: Fibroblast growth factor 2 (Homo sapiens) (UniProt P09038); test: FGF2 binders on small-molecule microarrays, primary screen, biochemical, small-molecule microarray, 635/667 nm fluorescence (AID 1133); conditions: small-molecule microarray binding, FGF2, fluorescence 635/667; higher = more signal
[7] = mitochondrial membrane potential change in A549 cells, profiling panel, cell-based, JC-1 fluorescence, basal, 24 h, 100 nL (AID 1138); conditions: higher = more signal;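 note: A549 lung adenocarcinoma cells under basal conditions with no added stimulus; test concentration not given here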
Lefty1 = Lefty1 binders on small-molecule microarrays, primary screen, biochemical, small-molecule microarray, 635/667 nm fluorescence (AID 1139); conditions: small-molecule microarray binding, fluorescence 635/667; higher = more signal
[8] = test system: wheat germ agglutinin (Triticum aestivum), Alexa647-labelled; test: wheat germ agglutinin binders on compound microarrays, profiling panel, artefact control for SMM control-protein annotation, biochemical, small-molecule microarray, 635/667 nm fluorescence (AID 1140); conditions: WGA-A647 binding, 635 nm fluorescence, higher = more signal;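 note: score merges 667 nm feature emission with signal to noise over triplicate slides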
[9] = target: Luciferin 4-monooxygenase (Photinus pyralis) (UniProt P08659); test: firefly luciferase enzyme inhibitors, primary screen, biochemical, luminescence, purified enzyme, 2006 set (AID 1141); conditions: SteadyGlo luminescence, 30 min, higher = more signal, called active from +8 up or from −8 down;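 note: cell-free assay with purified firefly luciferase at 100 ng per well in PBS; test concentration not given here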
[10] = test system: Wnt5a (protein binding on small-molecule microarray); test: Wnt5a binders on small-molecule microarray, primary screen, biophysical, 635/667 nm fluorescence (AID 1142); conditions: 635 nm fluorescence, higher = more signal;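 note: fluorescence read at 667 nm with signal to noise per printed feature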
[11] = cell viability in Huh7 cells, primary screen, cytotoxicity control for HCV replication inhibitor project, CellTiter-Glo luminescence, basal, 48 h (AID 1143); conditions: Huh7 HCV replicon, higher = more signal, called active from +8 up or from −8 down;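 note: Huh7 hepatoma cells carrying a hepatitis C replication reporter with no stimulus; test concentration not given here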
[12] = P. aeruginosa biofilm formation inhibitors, primary screen, PAO1 strain, BacTiter-Glo luminescence, LB-PBS (AID 1144); conditions: 12 h, higher = more signal
[13] = CREB reporter modulators without forskolin, primary screen, cell-based, PC12, CRE-LacZ reporter, unstimulated (AID 1145); conditions: no forskolin, luminescence, 4.5 h, higher = more signal, called active from +8 up or from −8 down
[14] = CREB reporter modulators under forskolin, primary screen, cell-based, PC12, CRE-LacZ reporter, forskolin-stimulated (AID 1146); conditions: luminescence, 4.5 h, higher = more signal, called active from +8 up or from −8 down;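 note: PC12 cells with 6xCRE LacZ reporter stimulated by forskolin 10 µM; beta-galactosidase reporter signal reflecting CREB driven transcription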
[15] = target: Streptavidin (Streptomyces avidinii) (UniProt P22629); test: streptavidin binders on small-molecule microarray, primary screen, artefact control for SMM compound annotation, biophysical, 635/667 nm fluorescence (AID 1147); conditions: streptavidin binding, higher = more signal;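 note: signal reflects streptavidin binding to arrayed compounds as a control protein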
[16] = small-molecule binders of probe aInhba, primary screen, biochemical, small-molecule microarray, 635/667 nm fluorescence (AID 1148); conditions: higher = more signal;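 note: score merges 667nm spot fluorescence with signal-to-noise for antibody binding to printed compounds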
Torsin-1A (Homo sapiens) [17] = target: Torsin-1A (Homo sapiens) (UniProt O14656); test: torsin A binders from cell lysate, primary screen, small-molecule microarray, wild-type, 635/667 nm (AID 1149); conditions: COS7 hTOR1A-WT lysate, 635 nm fluorescence, higher = more signal
Torsin-1A (Homo sapiens) [18] = target: Torsin-1A (Homo sapiens) (UniProt O14656); test: small-molecule binders of mutant TOR1A in lysate, primary screen, cell lysate, small-molecule microarray, COS7 lysate, 635/667 nm fluorescence (AID 1150); conditions: COS7 hTOR1A mutant lysate, 635 nm fluorescence, higher = more signal;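 note: score pools 667 nm emission and signal to noise measuring lysate protein binding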
[19] = test system: Sonic hedgehog protein (Shh); test: small-molecule binders of Shh protein, primary screen, biochemical, small-molecule microarray, 635/667 nm fluorescence (AID 1151); conditions: small-molecule microarray binding, 635 nm fluorescence; higher = more signal;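 note: Shh protein binding to compounds spotted on small-molecule microarray slides; score combines spot fluorescence intensity with signal-to-noise across triplicate slides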

Sequence of Focal adhesion kinase 1 (Homo sapiens) (Q05397 whole entry, looked up): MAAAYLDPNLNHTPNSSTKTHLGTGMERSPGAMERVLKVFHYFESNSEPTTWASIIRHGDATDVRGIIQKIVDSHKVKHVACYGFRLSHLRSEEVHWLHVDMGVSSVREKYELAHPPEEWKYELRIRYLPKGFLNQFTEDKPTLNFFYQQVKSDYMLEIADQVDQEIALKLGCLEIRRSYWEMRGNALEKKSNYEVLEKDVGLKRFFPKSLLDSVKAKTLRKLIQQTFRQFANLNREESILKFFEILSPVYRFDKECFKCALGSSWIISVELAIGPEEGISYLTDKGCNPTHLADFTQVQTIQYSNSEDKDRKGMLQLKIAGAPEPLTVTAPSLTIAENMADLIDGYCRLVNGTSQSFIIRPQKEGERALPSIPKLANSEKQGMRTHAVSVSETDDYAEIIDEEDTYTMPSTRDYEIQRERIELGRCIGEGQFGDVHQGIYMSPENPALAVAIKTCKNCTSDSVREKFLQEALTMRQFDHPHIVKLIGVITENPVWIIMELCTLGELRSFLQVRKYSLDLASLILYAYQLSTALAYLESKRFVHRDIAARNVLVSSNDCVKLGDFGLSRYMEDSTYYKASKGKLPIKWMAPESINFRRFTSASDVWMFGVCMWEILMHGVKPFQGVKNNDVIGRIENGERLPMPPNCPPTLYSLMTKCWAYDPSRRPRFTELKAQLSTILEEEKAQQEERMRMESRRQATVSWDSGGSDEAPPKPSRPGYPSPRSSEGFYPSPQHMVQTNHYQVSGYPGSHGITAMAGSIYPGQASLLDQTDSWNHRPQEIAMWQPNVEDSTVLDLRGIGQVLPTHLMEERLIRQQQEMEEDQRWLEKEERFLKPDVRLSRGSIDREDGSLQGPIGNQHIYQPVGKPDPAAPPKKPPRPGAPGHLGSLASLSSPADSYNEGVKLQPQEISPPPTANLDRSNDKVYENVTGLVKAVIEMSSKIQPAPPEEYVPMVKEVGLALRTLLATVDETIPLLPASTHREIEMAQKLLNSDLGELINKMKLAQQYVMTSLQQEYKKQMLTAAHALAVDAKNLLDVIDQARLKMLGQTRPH
Sequence of Streptavidin (Streptomyces avidinii) (P22629 whole entry, looked up): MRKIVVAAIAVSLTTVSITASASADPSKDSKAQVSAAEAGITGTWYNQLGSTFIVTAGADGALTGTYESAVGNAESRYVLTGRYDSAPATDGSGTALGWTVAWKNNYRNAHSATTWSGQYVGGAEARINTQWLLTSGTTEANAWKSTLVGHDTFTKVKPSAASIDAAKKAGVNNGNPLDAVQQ
Sequence of Torsin-1A (Homo sapiens) (O14656 whole entry, looked up): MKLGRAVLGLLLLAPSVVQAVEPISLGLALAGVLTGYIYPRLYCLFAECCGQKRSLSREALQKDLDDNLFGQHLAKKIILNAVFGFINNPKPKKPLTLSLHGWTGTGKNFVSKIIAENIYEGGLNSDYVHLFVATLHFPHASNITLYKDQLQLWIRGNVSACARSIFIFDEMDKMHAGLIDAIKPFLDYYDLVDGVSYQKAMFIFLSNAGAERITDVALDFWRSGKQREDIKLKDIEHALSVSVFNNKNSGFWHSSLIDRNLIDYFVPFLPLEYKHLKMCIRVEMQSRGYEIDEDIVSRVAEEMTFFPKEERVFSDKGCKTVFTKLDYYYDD
Sequence of Follistatin (Homo sapiens) (P19883 whole entry, looked up): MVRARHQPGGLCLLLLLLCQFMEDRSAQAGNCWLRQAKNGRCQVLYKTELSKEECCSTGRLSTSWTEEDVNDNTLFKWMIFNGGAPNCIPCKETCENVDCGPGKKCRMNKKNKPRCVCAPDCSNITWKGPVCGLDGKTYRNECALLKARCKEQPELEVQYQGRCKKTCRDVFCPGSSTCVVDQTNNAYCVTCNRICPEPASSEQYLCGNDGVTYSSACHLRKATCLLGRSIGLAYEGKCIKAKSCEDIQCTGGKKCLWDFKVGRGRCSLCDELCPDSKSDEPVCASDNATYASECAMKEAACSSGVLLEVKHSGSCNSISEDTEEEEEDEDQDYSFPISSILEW
Sequence of Luciferin 4-monooxygenase (Photinus pyralis) (P08659 whole entry, looked up): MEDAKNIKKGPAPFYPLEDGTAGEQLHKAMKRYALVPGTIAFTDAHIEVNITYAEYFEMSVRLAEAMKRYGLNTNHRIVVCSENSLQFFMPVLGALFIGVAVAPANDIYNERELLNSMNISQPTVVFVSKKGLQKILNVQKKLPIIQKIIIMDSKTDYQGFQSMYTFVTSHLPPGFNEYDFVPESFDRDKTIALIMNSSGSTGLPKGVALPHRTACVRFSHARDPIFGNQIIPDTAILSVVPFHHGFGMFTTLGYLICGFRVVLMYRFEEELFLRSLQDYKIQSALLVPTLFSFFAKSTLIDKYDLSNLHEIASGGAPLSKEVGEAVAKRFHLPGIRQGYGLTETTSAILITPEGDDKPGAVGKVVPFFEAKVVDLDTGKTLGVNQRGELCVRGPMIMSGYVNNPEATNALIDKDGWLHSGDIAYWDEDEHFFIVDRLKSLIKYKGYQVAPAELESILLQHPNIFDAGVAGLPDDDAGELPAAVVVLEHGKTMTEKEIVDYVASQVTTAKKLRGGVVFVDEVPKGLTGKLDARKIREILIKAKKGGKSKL
Sequence of Fibroblast growth factor 2 (Homo sapiens) (P09038 whole entry, looked up): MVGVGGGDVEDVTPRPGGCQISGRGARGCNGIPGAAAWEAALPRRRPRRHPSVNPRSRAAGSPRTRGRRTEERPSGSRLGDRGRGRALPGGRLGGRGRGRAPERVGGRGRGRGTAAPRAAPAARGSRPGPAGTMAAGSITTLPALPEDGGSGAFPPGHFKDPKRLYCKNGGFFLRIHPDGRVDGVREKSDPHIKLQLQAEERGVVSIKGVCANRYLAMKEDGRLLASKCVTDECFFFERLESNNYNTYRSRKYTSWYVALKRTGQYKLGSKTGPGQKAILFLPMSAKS

SMILES	composite z-score [1]	composite z-score [2]	composite z-score [3]	composite z-score [4]	composite z-score [5]	composite z-score [6]	z-score [7]	composite z-score (Lefty1)	composite z-score [8]	z-score [9]	composite z-score [10]	z-score [11]	z-score [12]	z-score [13]	z-score [14]	composite z-score [15]	composite z-score [16]	composite z-score (Torsin-1A (Homo sapiens) [17])	composite z-score (Torsin-1A (Homo sapiens) [18])	composite z-score [19]
CC(C)Cc1ccc(CN2CC[C@@H](NC(=O)Nc3ccccc3)C2)cc1	-0.0844	-1.63	0.0749	0.494	-0.182	-0.0224	-0.749	0.08	0.244	0.398 (inactive)	0.0405	-8.72 (active)	-0.00187 (inactive)	0.757 (inactive)	-0.269 (inactive)	-0.0067	-0.148	0.257	0.274	0.826
C=CCC(OC(C)=O)[C@@H]1[C@@H](N(Cc2ccc(-c3cccc(C(F)(F)F)c3)o2)C(=O)c2ccc(-c3ccccc3)cc2)c2cc(OCCCO)ccc2N1C(=O)c1ccc2ccccc2n1 (stereo not given in full)	0.445	-0.507	0.0509	0.401	0.772	-0.0036	0.404	0.149	-0.0763	0.141 (inactive)	-0.0222	0.0285 (inactive)	-0.171 (inactive)	0.222 (inactive)	0.53 (inactive)	0.0257	-0.0762	-0.48	-0.0764	0.406
[N-]=[N+]=NCc1ccccc1[C@H]1OC(c2ccc(OCCCO)cc2)=N[C@@]1(CCS(=O)(=O)c1ccccc1)C(=O)NCC(O)CO (stereo not given in full)	2.5	1.26	1.33	1.01	1.36	0.877	-1.22	-0.385	0.983	-0.986 (inactive)	0.914	-0.119 (inactive)	-1.53 (inactive)	1.99 (inactive)	-0.75 (inactive)	1.2	0.257	0.662	1.41	-0.276
[N-]=[N+]=Nc1ccccc1[C@@H]1OC(c2ccc(OCCCO)cc2)=N[C@]1(Cc1ccccc1)C(=O)NCC(O)CO (stereo not given in full)	2.23	0.95	0.587	0.966	1.4	1.06	1.63	-0.823	1.2	-4.93 (inactive)	0.951	-3 (inactive)	0.255 (inactive)	0.834 (inactive)	-1.8 (inactive)	1.34	0.572	0.436	1.47	-0.231
COCCCNC(=O)[C@]1(CCS(=O)(=O)c2ccccc2)N=C(c2ccc(OCCCO)cc2)O[C@@H]1c1ccccc1CN=[N+]=[N-]	3.31	1.25	1.44	0.986	1.32	0.803	0.705	0.144	1.45	-0.842 (inactive)	1.31	-0.635 (inactive)	0.267 (inactive)	-0.781 (inactive)	-0.969 (inactive)	2.07	0.424	1.35	0.738	0.36

From PubChem BioAssay
